According to PubChem BioAssay AID504675 (Southern Research Specialized Biocontainment Screening …, 2011):
A number with no mark means an inactive call.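 How the source made its calls: active means compound blocking phage killing of bacteria by at least 30% at some tested dose; inactive means the rest.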

Test: UTI89 protection from K1F phage killing – strain UTI89, C7 control, set 3, capsule biogenesis inhibitor project, dose response (AID 504675)
Settings: E. coli UTI89 K1 capsule; OD600, at 100 µM (top of the series); inhibition of phage lysis: at the top concentration

Structure (SMILES) | inhibition of phage lysis [%]
COc1ccc(C(=O)Nc2nc3ccc(OC)cc3s2)cc1 | 1
COc1ccc2nc(NC(=O)c3ccc(F)cc3)sc2c1 | 1
N=c1n(CCN2CCCC2)c2ccccc2n1CC(O)c1ccc(Cl)c(Cl)c1 (centres undefined) | 1
O=C(O)c1cc(-c2cccc(F)c2)nc2ccccc12 | 1
COc1cccc(-c2cc(C(=O)O)c3ccccc3n2)c1 | 1
COc1ccc2nc(NC(=O)c3ccccc3OC)sc2c1 | 1
O=C(O)c1cc(-c2ccc(F)cc2)nc2ccccc12 | 1
COc1ccc2nc(NC(=O)c3ccccc3)sc2c1 | 1
COc1cccc(C(=O)Nc2nc3ccc(OC)cc3s2)c1 | 1
